Results filed as inconclusive are left out. Activity calls are given as the source filed them. The call rests on the fitted dose curve; in most records, active means well fitted inhibition curve with a large enough effect; inconclusive means small, poorly fitted or top-dose-only effect; inactive means no such curve, though single readings can be large or run the other way.
Potency means the concentration at half of the fitted maximal effect.

The test in a line: Acumen qHTS Assay for Inhibitors of the mTORC1 Signaling Pathway in MEF (Tsc2-/-, p53-/-) Cells: Hit Validation.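 Further: phospho-rpS6 Ser235/236 immunofluorescence normalized to propidium iodide cell count; nearly all actives have a fitted effect of over 65% in size.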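 On activity change, negative = inhibition: cells exposed to compound for 24 hours; plate controls were DMSO for no effect and 7.5 nM rapamycin control for full effect.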 Particulars: Acumen imaging; activity change, negative = inhibition: at 37.3 µM (top of the series).
Turning to `Cc1cccc(NC(=O)c2c(N)sc3c2CCC(C)C3)c1` (configuration not stated), the activity change, negative = inhibition was 15.3%.
For the compound `CN1CCC(Nc2ncc3ncnc(Nc4ccc(F)c(Cl)c4)c3n2)CC1`, the activity change, negative = inhibition is -95%.
Still for that read-out and setting: the figure for `COc1cc(-c2ccno2)ccc1S(=O)(=O)N1CCN(c2cc(C)ccc2C)CC1` is -45.4%.
Take `O=C(Nc1ccc(F)c(F)c1)c1ccc(F)c(S(=O)(=O)N2CCC3(CC2)OCCO3)c1`: the Potency was 10.4 µM (active).
On the same count and under the same terms, for `CCc1ccc(NC(=O)Cn2c(=O)n(-c3ccc(OC)cc3)c(=O)c3ccc(C(=O)NCc4ccc(C)cc4)cc32)cc1` the value was 4.65 µM (active).
`COc1cccc(-c2nc(SCC(=O)NCC3CCCO3)c(-c3ccc(F)cc3)[nH]2)c1` (configuration not stated): the activity change, negative = inhibition is -3.33%.
With `Cc1nc2nncn2c(NCc2ccc(Cl)cc2)c1C`, the Potency is 4.14 µM (active).
On the same count and under the same terms, for `CCOC(=O)c1c(C)[nH]c(CCC(=O)NCCCN2CCN(c3cc(C)ccc3C)CC2)c1C` the value was 16.5 µM (active).
Turning to `Cc1nnc(C(=O)NC(C)(C)c2nc(C(=O)NCc3ccc(F)cc3)c(O)c(=O)n2C)o1`, the activity change, negative = inhibition was -4.28%.
On the same count and under the same terms, the figure for `CCOc1ccc(NC(=O)N(Cc2c[nH]c3ccccc23)C2CCCCCC2)cc1` is -15.9%; for `Cc1cccc(OCc2ccc(-c3nc(C#N)c(NCCN(C)C)o3)o2)c1` it is 0.2%.
Consider `COc1cccc(-n2c(-c3ccco3)nc3c(cnn3-c3ccc(C)cc3)c2=O)c1`, for which the activity change, negative = inhibition is 15.6%.
Take `COc1ccc2nc(NC(=O)c3nc(S(=O)(=O)Cc4ccccc4)ncc3Cl)sc2c1`: the Potency is 5.85 µM (active).
On the same count and under the same terms, for `Cc1ccc(CS(=O)(=O)c2ncc(Cl)c(C(=O)Nc3nnc(C(C)C)s3)n2)cc1` the value was 5.85 µM (active).
With `O=C(Nc1ccc2oc(-c3cc(Br)ccc3Cl)nc2c1)c1cc2ccccc2o1`, the activity change, negative = inhibition was -105%.
Turning to `CCCCOc1cccc(C(=O)N2CCN(CCc3ccncc3)CC2)c1`, the activity change, negative = inhibition is 0.726%.
As to `CCCC1=Nc2cc(C(=O)NCc3ccccc3)ccc2Sc2ccccc21`, the Potency is 4.14 µM (active).
In the case of `CCOc1ccc(CC(=O)NC2CC(=O)N(c3ccc4c(c3)OCCO4)C2)cc1` (configuration not stated), the activity change, negative = inhibition is -2.04%.
Take `CCS(=O)(=O)c1ncc(Cl)c(C(=O)Nc2ccccc2)n1`: the Potency was 1.31 µM (active).
As for `Cc1cc(C)cc(NC(=O)c2cnn(-c3ccc(C)c(C)c3)c2C2CCNCC2)c1`, the activity change, negative = inhibition was -31.5%.
For the compound `Cc1ccc(Nc2nc(C(N)=O)c(NC(=O)c3ccccc3Br)s2)cc1`, the Potency was 5.85 µM (active).
Consider `Cc1ccc(NC(=O)Nc2cccs2)c(C)c1`, for which the activity change, negative = inhibition is -40.4%.
Consider `COC(=O)c1ccccc1NC(=O)Cn1c(=O)n(-c2ccc(C)cc2)c(=O)c2ccccc21`, for which the Potency is 5.85 µM (active).
Same read-out and setting: the figure for `COc1cc(C(=O)Nc2ccc(NC(=O)c3ccc(C(C)(C)C)cc3)cc2)cc(OC)c1OC` is 10.4 µM (active); for `CCOc1cc(-c2nnc(SCC(=O)NCc3ccccc3)nc2-c2ccc(OC)c(OCC)c2)ccc1OC` it is 2.07 µM (active).
With `CCc1ccc(NC(=O)CSc2nccn2C2CCCC2)cc1`, the activity change, negative = inhibition is -3.21%.
Still for that read-out and setting: the figure for `Cc1ccc(C(=O)CC2(O)C(=O)N(Cc3ccccc3F)c3ccccc32)cc1` (configuration not stated) is -11.8%; for `CC(C)(C)C(=O)Nc1ccc(-c2nc3ccc(NC(=O)C(C)(C)C)cc3[nH]2)cc1` it is -3.72%.
Turning to `Cc1ccc(C(=O)/C=C/c2cn(CC(O)CN3CCCCCC3)c3ccccc23)cc1` (configuration not stated), the Potency is 18.5 µM (active).
Take `O=C(CC(NCc1cccnc1)C(=O)O)Nc1ccc(O)cc1` (configuration not stated): the activity change, negative = inhibition was determined as 5.37%.
In the case of `COc1ccc(C(=O)Nc2ccc(OCc3cc(=O)n4ccccc4n3)cc2)cc1`, the activity change, negative = inhibition is 7.16%.
Regarding `CN1CCN(C2(CNC(=O)COc3ccc(C(C)(C)C)cc3)CCCCC2)CC1`, the Potency is 14.7 µM (active).
Same read-out and setting: the figure for `COc1cccc(-c2nnc3sc(CN4CCCCC4)cn23)c1` is 1.04 µM (active).
Turning to `COc1ccc(NC(=O)c2c(NC(=O)COc3ccccc3)sc3c2CCC(C)C3)cc1` (configuration not stated), the activity change, negative = inhibition came to 6.92%.
For `CCc1ccccc1NC(=O)CSCc1cnn(-c2ccccc2)c1-n1cccc1`, the activity change, negative = inhibition worked out at 14.7%.
The same measure, in the same setting: the figure for `Cc1ccccc1CS(=O)(=O)c1ncc(Cl)c(C(=O)Nc2nnc(C(C)C)s2)n1` is -92.9%.
On to `CCn1c(CC2C(=O)N(C)c3ccc(Br)cc32)nc2ccccc2c1=O` (configuration not stated), for which the activity change, negative = inhibition was -27%.

The record behind these values is PubChem BioAssay AID651784 (National Center for Advancing Translational Sciences (NCATS), 2012).
